Data on 103 molecules can be found in ChEMBL document CHEMBL4513216, “Probing the Open Global Health Chemical Diversity Library for Multistage-Active Starting Points for Next-Generation Antimalarials” (ACS Infect Dis, 2020).

Screen size: about 65,000 compounds; about 2,100 (3.2%) showed an effect of 50% or more. The median lay at about -52%. Only a selection was taken, and strong results are over-represented in it overall.

The subject of this assay is Plasmodium falciparum. The experiment in a line: Screen against P. falciparum Asexual Blood Stage (ABS), at 5uM. Type of assay: functional, Dd2. Particulars: tested at 5 uM.
As to `Cc1nc(C)c(CC(=O)N2C[C@H]3CC[C@@H](C2)N(CC2CC2)C3)s1`, the INHIBITION was -79.3%.
Take `CC(=O)NC(C)C(=O)NCc1ccc(N2CCNC(=O)C2)cc1` (stereo not drawn): the INHIBITION is -4.19%.
The figure for `c1ccc(CN2CC[C@H]3[C@H]2CCN3c2ncccn2)nc1` is -84.3%; for `CCN1CCC2(COCc3cnc(NCC4CC4)nc32)C1` (stereo not drawn) it is 1.43%.
Then `COc1cc(C2(C(=O)NCCn3ccnc3)CCCC2)ccc1C`, with 50%; and `c1cc(CN2CCOCC3(CCN(C4CCOCC4)C3)C2)ccn1` (stereo not drawn), with -38.5%; and `Cc1ccc(CN2CCC3(CC2)C(=O)N(C)c2ccccc23)s1`, with 3.77%.
Then `CCc1noc(C(C)N2CCNCC2)n1` (stereo not drawn), with -31.4%.
In the case of `Cc1sc2nc(CCN)nc(N3CCC(N4CCCC4)CC3)c2c1C`, the INHIBITION is given as 84.3%.
The figure for `Cn1cc(CNC2CC3(CCN(CC4CC4)CC3)c3ccccc32)cn1` (stereo not drawn) is 87.6%.
Then `Cc1ccc(NC(=O)CNC(C)Cc2ccsc2)cc1F` (stereo not drawn), with 22.9%.
The figure for `O=C(N[C@H]1COC[C@@H]1N1CCCC1)c1csc(-c2cccs2)n1` is 50.8%; for `CN(CCO)Cc1cc(Cl)ccc1OCC(O)CN1CCCCCC1` (stereo not drawn) it is 81.5%; for `CCOC[C@H]1CC[C@H]2[C@H](CCN2Cc2c(C)noc2C)O1` it is -13.8%.
Take `FC1(F)CCNCC12CCN(c1ncccn1)C2` (stereo not drawn): the INHIBITION is 19.8%.
The figure for `CCOc1cc(CNCCCn2ccnc2)cc(Cl)c1OCC` is 77.3%; for `Cc1cc(CN2C[C@@H]3COC[C@H](C(=O)N4CCCCO4)[C@@H]3C2)no1` it is -158%.
Then `Cc1cc(N(C)C)nc(N2CCCC2c2cccnc2)n1` (stereo not drawn), with -15.1%; and `c1ccc2c(c1)C(NC1CCCC1)CC21CCNCC1` (stereo not drawn), with 75.7%.
As to `COc1ccccc1CCN[C@@H]1c2ccccc2C2(CCNCC2)[C@H]1O`, the INHIBITION is 81.5%.
The figure for `CCNC(=O)CN1CCSC2(CCCCC2)C1` is -49.4%; for `CCS(=O)(=O)NC[C@]12COC[C@H]1CN(Cc1cccnc1OC)C2` it is -27.6%.
Then `CC(C)C(=O)N1CCCC2(CCCN2Cc2cccnc2)C1` (stereo not drawn), with -13.9%.
The figure for `CC(C)CN1CCC(NCCNc2cccnc2)CC1` is 79.1%; for `O=C(O)[C@@H]1CN(CC(=O)N2CCCCC2)C[C@H]1c1ccc(F)cc1` it is -140%.
In the case of `CN(C)[C@@H]1CN(Cc2cccnc2)C[C@H]1c1cn(C)c2ccccc12`, the INHIBITION stood at 71.9%.
The figure for `CCC[C@H]1CN(S(=O)(=O)c2ccc(CC)s2)C[C@@H]1N` is 75.8%; for `Cn1cc(CN2CCN3C[C@H](Oc4cccnc4)C[C@H]3C2)cn1` it is -50.7%; for `Cc1cc(CN2CC[C@H]3OCC[C@@]3(C(=O)N3CCOCC3)C2)no1` it is -53.6%.
The figure for `CN(C)CCOCc1cncc2c1CCN(C1CCOC1)C2` (stereo not drawn) is -63.4%.
The figure for `c1coc(CNc2ncc3c(n2)C2(CCNC2)COC3)c1` (stereo not drawn) is -66%; for `COCCN1C[C@H]2[C@@H](C1)N(C(=O)COc1ccccc1)CC[C@H]2OC` it is -98.8%; for `CCCNc1cc(-c2c[nH]nc2C2CCN(C(=O)C3CCC3)C2)ccn1` (stereo not drawn) it is 92.5%.
As to `CC(C)NC(=O)CN1CCSC2(CCCCC2)C1`, the INHIBITION is listed as -66.6%.
The figure for `COc1ncccc1CN1CC[C@H]2O[C@H](c3nnc(C)o3)CC[C@H]21` is -73.1%; for `O=C(NC[C@]12COC[C@H]1CN(Cc1cccnc1)C2)c1ccsc1` it is 5.35%.
Then `CC(C)(C)c1nc(CN(Cc2cccnc2)C2CN3CCC2CC3)no1` (stereo not drawn), with -29.7%; and `Cc1ccc(N2CC[C@@H]3CN(Cc4cc[nH]n4)C[C@@H]3C2)nn1`, with -19.6%.
Then `N#Cc1cccc(OC23CCCN(CC2)C3)c1` (stereo not drawn), with -31.3%; and `O=C(O)[C@H]1CN(Cc2ccccc2)C[C@@H]1C(=O)c1ccccc1`, with -40.5%; and `O=C(c1ccc(Cn2ccccc2=O)o1)N1CCC2(CC1)OCCO2`, with 1.12%.
For the molecule `Fc1cccc(Nc2nc(N3CCCC3)nc3c2CNCC3)c1`, the INHIBITION is on record as 84.3%.
Then `Cn1ccnc1CN1CCCC(CCc2ccc(F)c(F)c2)C1` (stereo not drawn), with 74.5%; and `Oc1cc(C2CCCCN2Cc2cccs2)nc(-c2ccccn2)n1` (stereo not drawn), with 85.9%.
The figure for `Cn1cc(C2NC3(CCCC3)C(=O)N2CC2CC2)c(=O)n(C)c1=O` (stereo not drawn) is -43.9%; for `CC(O)CN1CCC(CNCc2cccc(OC(F)(F)F)c2)CC1` (stereo not drawn) it is 80.1%.
Then `CC(N)C(=O)N1CCC(Oc2cccc(C(F)(F)F)c2)CC1` (stereo not drawn), with 76.6%; and `CC(C)OCCN(C)CC(c1cccs1)N1CCOCC1` (stereo not drawn), with 79.9%; and `O=C(CCc1nccs1)N1CCC(C(=O)O)(c2ccccc2)CC1`, with -56.3%.
`c1cnc(N2CCOCC3(CCCN(Cc4cccs4)C3)C2)nc1` (stereo not drawn): the INHIBITION is recorded as -15.6%.
The figure for `Cc1c(C(C)NCC2CCCC2)cnn1-c1ccc(F)cc1F` (stereo not drawn) is 71.9%; for `Cc1cccc(CN2CCN3C[C@H](Oc4cccnc4)C[C@H]3C2)n1` it is -91.1%; for `CCOCCN1C[C@H](C(=O)Nc2cccnc2)[C@@H]2CCO[C@@H]2C1` it is -9.46%.
The figure for `CCOc1ccc(-c2cc(CCN)ccc2OC)cc1` is -58%; for `Cc1ccsc1CN(CCCN(C)C)Cc1ccccn1` it is 77.9%; for `COc1cccc(C2SCC(=O)Nc3ccsc32)c1OC` (stereo not drawn) it is -4.19%.
The figure for `CNC(=O)c1cn(C(C)(C)C)c2ncccc12` is -148%.
`Cn1ccc(CN2CCCC23CCNCC3)n1`: the INHIBITION is recorded as -53.7%.
Regarding `CC(C)(C)c1cn2c(n1)C(CNCc1cnn3ccccc13)CCC2` (stereo not drawn), the INHIBITION is listed as 80%.
Then `CN(Cc1cccc(F)c1)C(=O)CS(=O)(=O)Cc1c(Cl)cccc1Cl`, with 82.7%; and `CSC1(CNC(=O)NC(C)Cc2cccc(F)c2)CCOCC1` (stereo not drawn), with -25.5%; and `CCCc1nc(N2CCCN3CCC[C@H]3C2)c2cnn(C)c2n1`, with -7.45%.
The figure for `CCOCC(O)CN1CCN(C(=O)Cc2ccc3c(c2)CCO3)CC1` (stereo not drawn) is -3.91%; for `Cc1n[nH]c2c1C(c1ccc(Cl)cc1)SCC(=O)N2` (stereo not drawn) it is -12.6%; for `Fc1cccc(O[C@@H]2C[C@H]3CN(Cc4ccncc4)CCN3C2)c1` it is -111%.
Then `CN(Cc1nccs1)c1nc(-c2ccccn2)nc2c1CCNCC2`, with 83.7%; and `O=C1CO[C@@H]2CN(Cc3cccnc3)C[C@H]2N1Cc1ccncc1`, with -6.5%.
For the molecule `Cc1cn2nc(N3CCCC3CC(C)(C)C)sc2n1` (stereo not drawn), the INHIBITION was found to be 71.6%.
Then `Cc1csc([C@H]2C[C@H]3CN(Cc4cc(C)on4)CC[C@@H]3O2)n1`, with -109%; and `CNC(=O)c1ccc2c(c1)C1(CCN(C(C)C)CC1)C(=O)N2`, with -45.1%.
The figure for `CCc1nccn1CCNC1CCN(c2nc3ccc(Cl)cc3s2)CC1` is 85.7%; for `O=S(=O)(NCC(c1ccsc1)N1CCCCCC1)c1cccs1` (stereo not drawn) it is 85.5%; for `NCC1Cc2cccc(-c3ccc(O)c(F)c3)c2O1` (stereo not drawn) it is 82.9%.
The figure for `CN(C)C[C@@H]1CN(C2CCN(c3ccc(Cl)cc3)CC2)C[C@@H]1CO` is 88.5%.
Consider `Cc1nc(NCC2CC2)nc2c1COCC21CCN(C)C1` (stereo not drawn), for which the INHIBITION is recorded as -73.6%.
Then `COc1ccc(NC(=O)Cn2nc(C)c(C(C)=O)c2C)cc1`, with 89.7%; and `c1cnc(NC[C@H]2OC[C@@H]3CCN(Cc4cccnc4)C[C@@H]32)nc1`, with -37.6%.
The figure for `CC(Cn1cccn1)NCC(=O)NCCc1cccs1` (stereo not drawn) is -8.14%; for `Cc1c(C(C)N)cnn1-c1cccc2ccccc12` (stereo not drawn) it is 74.5%.
For `C1Cc2nc(CCNc3nc(C4CC4)nc4c3CCNCC4)sc2C1`, the INHIBITION is 78.5%.
The figure for `COCCN1CCN(Cc2ccncc2)[C@H]2CS(=O)(=O)C[C@H]21` is -111%.
Turning to `CCCc1nc(N(C)CCN2CCCCCC2)c2cnn(C)c2n1`, the INHIBITION is 92.9%.
Then `CCCSCC(=O)N1C[C@@H]2CC[C@H]1CN(Cc1cccnc1)C2`, with -60%.
As for `CCN1CCC2(COCc3c(C)nc(N4CCOCC4)nc32)C1` (stereo not drawn), the INHIBITION is given as -129%.
Consider `Cn1cc(CN2C[C@@H]3CCC[C@@H](OCc4cccnc4)[C@@H]3C2)cn1`, for which the INHIBITION was -74.7%.
Then `Cc1noc([C@@H]2C[C@H]3OCC[C@H]3N(C(C)C)C2)n1`, with -89.1%.
For `COc1cc(CNC(C)Cn2cccn2)cc(OC)c1` (stereo not drawn), the INHIBITION is reported as -72.2%.
Regarding `OCCN1CCOC2(CCCN(c3ncc(F)cn3)C2)C1` (stereo not drawn), the INHIBITION is on record as 11%.
Then `CN(C)C1Cc2ccccc2N(S(=O)(=O)c2cccc(C#N)c2)C1` (stereo not drawn), with 76.6%; and `COC(=O)NCC(=O)NCC(C)(C)c1cccc(Br)c1`, with 84.6%; and `O=C(N[C@@H]1CN(Cc2ccccn2)[C@@H]2COC[C@@H]21)C1CCC1`, with -89.5%.
Then `c1ccc(OC[C@@H]2CCC[C@@]23CNCCO3)nc1`, with 66.9%.
The figure for `O=C(Cc1ccsc1)N1C[C@@H]2OCCN(CC3CC3)[C@@H]2C1` is -48%; for `CC1(C)CC(N(Cc2ccccc2)Cc2ncc[nH]2)CC(C)(C)N1` it is 70.3%; for `CO[C@H]1CCN(Cc2cccc(C)n2)[C@@H]2CN(Cc3cccnc3)C[C@H]12` it is 70.4%.
Regarding `COc1cc(N2CCN(CC3CC3)c3nc(C)ccc3C2)ncn1`, the INHIBITION is -65.6%.
The figure for `COc1cccc(CNCc2ccccc2Cl)c1O` is 77%; for `Cc1cccc(CO[C@@H]2C[C@H]3CN(c4ncccn4)CCN3C2)n1` it is -75.8%.
The figure for `CC(C)=CCN1CCC2(CC1)c1ccccc1[C@@H](N1CCSCC1)[C@@H]2O` is 78.5%; for `O=C(c1ccco1)N1CCO[C@@H]2CNCC[C@@H]2C1` it is -138%.
Regarding `O=C1OCCC1N1CCN(C(=O)Cc2ccccc2Cl)CC1` (stereo not drawn), the INHIBITION was found to be -47.5%.
Then `COc1cc(CNCC(O)c2ccc(F)cc2F)cc2c1OCO2` (stereo not drawn), with 85.5%; and `Cc1nn(CCNC(C)Cn2ccnc2)c(C)c1Cl` (stereo not drawn), with 0.358%.
